From PubChem
Env fusion inh: blocks HIV Env-driven cell-cell fusion; inhibition, % at 12.3 µM; actives 1.1% (n = 360,000); AID 651610; HeLa-JRFL Env/CEM21 cell fusion, luciferase;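 active = mean replicate inhibition score of at least 50 and every replicate individually at or above 50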;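 note: 0% = plate neutral controls and 100% = maraviroc near 300 nM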
Casp6 inh: caspase-6 (human) enzyme inhibition. actives 0.53% (n = 350,000). purified caspase-6, Z-VEID-R110 cleavage fluorescence. inhibition, % at 12.5 µM;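 active = mean inhibition across replicates at least about 35%, with every replicate also reaching that limit, limit read from the data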;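 note: 0% = median of neutral control wells and 100% = no fluorescence left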
Target sequence (P55212 24-179 limits assumed): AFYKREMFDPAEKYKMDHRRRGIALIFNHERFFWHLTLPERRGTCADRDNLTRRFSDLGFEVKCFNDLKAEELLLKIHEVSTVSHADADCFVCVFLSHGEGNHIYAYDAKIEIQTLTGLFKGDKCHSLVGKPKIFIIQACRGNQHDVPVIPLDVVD
Target sequence (P55212 194-293 limits assumed): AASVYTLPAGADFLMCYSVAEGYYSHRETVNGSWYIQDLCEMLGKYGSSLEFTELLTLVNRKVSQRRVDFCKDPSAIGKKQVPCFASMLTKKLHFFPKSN
PglD inh: blocks C. jejuni PglD acetyltransferase activity | purified PglD enzyme, DTNB colorimetric CoA detection | inhibition, % at 12.5 µM | actives 0.098% (n = 360,000) | AID 602405; in the data active = inhibition above about 16%, passing the limit was not always enough
ALR H2O2 inh: human ALR oxidase inhibition via reduced H2O2; purified ALR, DTT oxidation, H2O2 HRP-luminol luminescence; inhibition, % (test concentration not listed); actives 3.8% (n = 290,000);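 active = mean replicate inhibition above about 79%, with every replicate also reaching it, limit read from the data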
Target sequence (P55789 whole entry, looked up): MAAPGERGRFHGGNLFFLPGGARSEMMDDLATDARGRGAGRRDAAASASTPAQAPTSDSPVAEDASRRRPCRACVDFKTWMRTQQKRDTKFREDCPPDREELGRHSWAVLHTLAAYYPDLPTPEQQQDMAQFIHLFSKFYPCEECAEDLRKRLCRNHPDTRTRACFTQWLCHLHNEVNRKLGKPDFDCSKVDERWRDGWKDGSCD
NSD2 HMT inh: inhibitors of human histone methyltransferase NSD2; NSD2 peptide methylation, AlphaScreen, 120 min; actives 0.54% (n = 310,000); AID 743445; inhibition, % at 12.5 µM; O96028; in the data active = inhibition above about 50%
F508del corr: CFTR F508del correction in bronchial cells | CFBE cells, YFP halide quenching; stimulated with forskolin plus potentiator P3; % fluorescence drop versus neutral controls | activity (quench increase), % at 7.58 µM | actives 0.36% (n = 350,000);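 active = mean added fluorescence quench of at least 8% versus neutral control, with both replicates also reaching 8%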;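 note: cells transiently co-express mutant CFTR-F508del with the halide-sensitive YFP; corrector assay measuring rescue of mutant channel to the surface after 24 h compound exposure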
Numbers without * were called inactive; . = no result given; [ ] = another dose, or the depositor's remark. The list is not random: actives were taken first. Their share in the collection is about 4.1%.

SMILES | Env fusion inh | Casp6 inh | PglD inh | ALR H2O2 inh | NSD2 HMT inh | F508del corr
Cc1ccc(S(=O)(=O)N2CCN(c3nc(CN4CCOCC4)nc4sc(C)c(C)c34)CC2)c(C)c1 | . | . | . | . | 8 | .
C[C@@H]1CN([C@@H](C)CO)C(=O)c2cc(N(C)C)ccc2O[C@@H](C)CCCCO[C@@H]1CN(C)C(=O)Nc1ccc2c(c1)OCO2 | 25[16.7 µM] | . | . | . | . | 0
O=C(O)CSCC(=O)Nc1ccc(-c2nc3ccccc3s2)cc1 | 16 | 25 | -1 | 99* | 1 | -1
CC1(C)CC(N2CCCC2)=CC(=[N+]2CCCC2)C1 | 59* | -4 | 14 | 28 | 0 | .
O=C1CCCN1CCCNc1ncnc2c1[nH]c1ccc(Cl)cc12 | . | 1 | 11 | 98* | 1 | .
Nc1cc(C(=O)OCC(=O)N2CCCC2=O)ccc1Cl | 66* | 1 | -6 | 0 | 1 | -1
CCN(C[C@H]1N[C@@](CC)(C(=O)OC)[C@H]2C(=O)N(Cc3ccccc3)C(=O)[C@@H]12)S(=O)(=O)c1ccc(OC(F)(F)F)cc1 | 87* | 2 | 6 | . | . | 0
Cc1noc(C)c1NC(=O)N[C@@H]1C=C[C@@H](CC(=O)NCCCN(C)C)O[C@@H]1CO | . | . | . | . | . | -1
COc1ccccc1-c1ccc2c(c1)C(C)(Cc1cccc(C#N)c1)C(=O)N2 (stereo not given) | 101* | 3 | 5 | . | -2 | 0
Cc1nc2c(sc3nc4c(cc32)COC(C)(C)C4)c(=O)n1CC(=O)NCc1ccco1 | . | 6 | 2 | 5 | 9 | 13*
CC(C)c1ccc(NC2CCCN(C(=O)c3cnsn3)C2)cc1 (stereo not given) | 5 | 1 | -3 | 96* | 8 | -4
CC(=O)NC(c1ccc(Cl)cc1Cl)c1ccc2cccnc2c1O (stereo not given) | -18 | -3 | 0 | -4 | 1 | 10*
O=C(O)c1cccc(-n2cccc2/C=C2/NC(=O)N(c3cccc(Cl)c3)C2=O)c1 | 0 | 72* | . | . | 18 | -1
C/C(N)=C(/C#N)C(=O)COC(=O)c1cc2c(s1)CCCC2 | -6 | 0 | . | 11 | 0 | 0
O=C(c1ccc(Cl)c(Cl)c1)N1CCC(=O)N(C(COCc2cccc(C(F)(F)F)c2)Cc2ccccc2)CC1 (stereo not given) | 80* | . | -3 | -3 | . | 0
O=C(NCCN1CCOCC1)c1ccccc1N1C(=O)[C@@H]2Cc3c([nH]c4ccccc34)C(c3ccc(F)cc3)N2C1=O (stereo not given in full) | . | 2 | -1 | . | . | -3
COc1ccc(-c2cc(C(F)F)n3ncc(C(=O)n4ccnc4C)c3n2)cc1 | 6 | . | . | 99* | 0 | .
O=C(CSc1nnnn1-c1cccc2ccccc12)NC(C(=O)O)(c1ccccc1)c1ccccc1 | 8 | 6 | . | -16 | -1 | 1
CC(C)=CCC[C@](C)(O[C@@H]1O[C@H](CO[C@@H]2O[C@H](CO)[C@@H](O)[C@H](O)[C@H]2O)[C@@H](O)[C@H](O)[C@H]1O)C1CC[C@]2(C)C1C(=O)CC1[C@@]3(C)CC[C@H](O[C@H]4O[C@@H](CO)[C@H](O)[C@@H](O)[C@@H]4O)C(C)(C)C3CC[C@]12C (stereo not given in full) | -21 | 0 | 7 | -8 | . | -1
C=CCN1C=CC=C/C1=C1\SC(=S)N(C)C1=O | 9 | 3 | . | 99* | 2 | -2
CC(=O)Nc1ccc(-c2csc(N/N=C(/C)c3ccccc3)n2)cc1 | -15 | 0 | . | 99* | 1 | 0
O=C(CSc1nc2ccccc2c(=O)[nH]1)c1ccc(O)cc1O | -10 | 3 | . | . | 0 | -4
COC(=O)CNC(c1ccccc1)c1cc(Br)ccc1NC(=O)OCc1ccccc1 (stereo not given) | . | . | 0 | -1 | -1 | .
Cc1noc(C)c1NC(=O)Nc1ccc2c(c1)C(=O)N([C@@H](C)CO)C[C@@H](C)[C@H](CN(C)C(=O)Nc1ccc3c(c1)OCO3)OCCCC[C@@H](C)O2 | 9[16.7 µM] | 0 | 3 | . | . | 0
COc1ccc2[nH]cc(CCNS(=O)(=O)c3ccccc3)c2c1 | 13 | 0 | 6 | 95* | -2 | -2
SMILES | Env fusion inh | Casp6 inh | PglD inh | ALR H2O2 inh | NSD2 HMT inh | F508del corr
C[C@H]1CN([C@@H](C)CO)C(=O)c2cccc(NS(=O)(=O)c3cn(C)cn3)c2O[C@H]1CN(C)S(=O)(=O)c1ccc(Cl)cc1 | 5[16.7 µM] | 1 | 2 | . | . | -3
CCCC[n+]1ccn(C2=C([O-])c3ccccc3C(=O)/C2=N\S(=O)(=O)c2ccccc2)c1 | -16 | . | -3 | -28 | 31 | .
CCCC(=O)Nc1ccc2c(c1)C(=O)N(C)[C@H]1CC[C@@H](CC(=O)NCc3ccccc3Cl)O[C@H]1CO2 | . | 4 | 4 | . | . | 0
O=c1ccc2c([nH]1)CCCCCCCCCC2 | 56* | 0 | -5 | -3 | -2 | 1
O=C(NN=C/C=C/c1ccco1)c1cc(-c2ccc(Cl)cc2)n[nH]1 | . | . | . | . | -2 | .
Cc1ccc(C(=O)NCc2ccc3c(c2)OCO3)o1 | -15 | -3 | -1 | 9 | 1 | 0
COc1ccc(NS(=O)(=O)c2cc(NC(=O)[C@H](C)NC(N)=O)ccc2N2CCCC2)cc1 | . | 44* | -5 | 29 | 3 | -4
O=C(Nc1ccc(Nc2ccccc2)cc1)c1ccco1 | -93 | . | -5 | 92* | -1 | .
CC(=O)/C(=N/Nc1cccc(C)c1)N1CCOCC1 | -60 | . | 0 | 99* | . | .
COc1ccc2c3c([nH]c2c1)[C@@H](CO)N(C(=O)NC1CCCC1)CC31CN(S(C)(=O)=O)C1 | . | . | . | . | . | 3
C[C@H](NC(=O)[C@@H]1[C@@H](CO)[C@@H]2Cn3c(ccc(C4=CCCCC4)c3=O)[C@H]1N2)c1ccccc1 | . | -1 | 16 | . | . | -1
CC=Cc1ccc2n(c1=O)C[C@H]1[C@H](CO)[C@@H](C(=O)NCC)[C@@H]2N1Cc1nccs1 (mixture of isomers) | . | -3 | 1 | . | . | -1
CNC(=O)C[C@H]1CC[C@H]2[C@@H](COc3ccc(NC(=O)c4ccno4)cc3C(=O)N2C)O1 | -15[16.7 µM] | . | 0 | . | . | -1
COc1c(O)cc2oc(-c3ccc(O)cc3)cc(=O)c2c1O | -485 | 4 | -2 | 94* | . | -2
O=C(Nc1ccc2c(c1)nc1n2CCSC1)c1ccco1 | -49 | . | 3 | 99* | 8 | .
